Screening results (PubChem)
In the library only some 4.7% were active in any assay of this set; here they are far more common.
D1 potentiator – human D1 dopamine receptor positive modulation; P21728; HEK293 TREx D1 cells, calcium flux, dopamine EC20 potentiation; potentiation, % at 10 µM; 0.036% of 360,000 active; in the data active = potentiation above about 30%; note: 0% is about no effect
TRHR agonist – TRH receptor (human) agonism | P34981 | TRHR cells, calcium flux fluo-8, FDSS agonist mode | activation, % at 2 µM | 0.18% of 360,000 active | AID 493084; note: 0% is about no effect
Target sequence (P34981 whole entry, looked up): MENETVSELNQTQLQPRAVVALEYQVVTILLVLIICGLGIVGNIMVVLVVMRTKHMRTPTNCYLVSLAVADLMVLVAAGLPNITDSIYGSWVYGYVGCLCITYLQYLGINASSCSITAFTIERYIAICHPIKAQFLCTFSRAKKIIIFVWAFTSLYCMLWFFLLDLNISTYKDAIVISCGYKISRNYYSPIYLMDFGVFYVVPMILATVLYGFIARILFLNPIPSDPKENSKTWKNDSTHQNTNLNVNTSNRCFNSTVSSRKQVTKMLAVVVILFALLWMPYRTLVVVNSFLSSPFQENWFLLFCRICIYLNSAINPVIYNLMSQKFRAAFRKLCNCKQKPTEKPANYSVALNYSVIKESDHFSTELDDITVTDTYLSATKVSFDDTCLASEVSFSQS
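Agonist-mode FDSS calcium read (Ex 480/Em 530, 1 s cycles) in 1536-well TRHR cells with fluo-8 dye, after 10-cycle baseline and 23 nL compound addition; TRH at EC20 (10 nM final) added afterwards for the enhancer phase.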
TRHR enhancer – TRH receptor (human) allosteric enhancement; enhancement, % at 2 µM; P34981; TRHR cells, fluo-8 calcium fluorescence, EC20 TRH enhancement; 0.66% of 360,000 active; in the data active = enhancement above about 30%; note: 0% is about no effect
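Enhancer read-out: after compound pinning and an initial kinetic agonist-mode read, an EC20 of TRH (10 nM final) was injected and fluo-8 calcium signal (Ex 480/Em 530) followed at 1 s/cycle for 100 cycles in TRHR-expressing cells.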
D1 antag – blocks dopamine activation of the human D1 receptor | P21728 | HEK293 TREx D1 cells, calcium flux, dopamine EC80; hits give low values | activity change, negative = inhibition, % at 10 µM | 3.2% of 360,000 active | AID 504652; in the data active = activity change below about -30%; note: % is set by controls: 0 for no effect and ±100 for the full control effect
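Compound effects on dopamine-evoked calcium signalling were measured in tetracycline-induced HEK293 Trex D1 cells. Dopamine at EC80 followed a 180 s compound pre-read, and fluorescence was tracked kinetically for 180 s more.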
D1 agonist – agonists of human D1 dopamine receptor. P21728. HEK293 T-REx D1 cells, calcium flux, agonist mode. activation, % at 2 µM. 1% of 360,000 active. AID 504660; note: 0% is about no effect
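Inducible HEK293 T-REx D1 cells, force-coupled to calcium signalling, were plated at 4000 cells/well with tetracycline and held overnight at 30 C. After no-wash calcium dye loading, compound-evoked calcium rise over 180 s flagged agonists.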
An asterisk follows results filed as active; . = no result given. Cut-off read from the data, not from the text of the source, unless noted: active = activation above about 30%; inactive = the rest.

SMILES | D1 potentiator | TRHR agonist | TRHR enhancer | D1 antag | D1 agonist
Cc1cccc(-c2nc3ccccc3n2Cc2ccccc2)c1 | 0.1 | -1.1 | -4.5 | -49.5* | 52.6*
COc1ccc(OC)c(-n2c(C)ccc2-c2ccc(S(C)(=O)=O)cc2)c1 | -1.7 | -1.0 | 16.8 | -68.5* | 0.7
Cc1nc(Nc2ccccc2)sc1C(=O)Nc1ccccc1 | -2.6 | -0.1 | 9.3 | 2.1 | 1.6
NC(=O)CC(NC(=O)Cc1cccc2ccccc12)c1ccc(NCc2ccc(F)cc2)c([N+](=O)[O-])c1 (centres undefined) | 2.9 | -0.7 | -1.1 | 18.7 | 2.5
Cc1cccc(C)c1-n1cccc1/C=C1/C(=N)N2C(=NC1=O)SN=C2S(C)(=O)=O | -14.8 | 0.6 | -17.3 | -66.2* | 3.6
Cc1sc2ncn(CC(=O)Nc3cccc(C(F)(F)F)c3)c(=O)c2c1S(=O)(=O)N1CCN(C)CC1 | 6.2 | -0.1 | 19.2 | 31.6 | 0.8
COc1cccc(N2CCN(c3ncnc4c3[nH]c3ccc(F)cc34)CC2C)c1 (centres undefined) | -8.0 | -0.1 | 6.0 | -34.9* | 10.7
Cc1ccccc1NC(=O)CSc1nc2c(c(=O)n(C)c(=O)n2C)n1Cc1ccccc1F | -2.5 | -0.1 | -1.7 | -18.9 | -0.5
COc1cc(C)ccc1OCC(=O)NC1CCCCCC1 | -1.9 | -0.4 | -0.5 | -30.4* | 2.3
O=c1cc(N2CCN(c3ccc(F)cc3)CC2)[nH]c(=O)n1-c1cccc(Br)c1 | -2.4 | 0.5 | -4.2 | 2.1 | 0.4
COc1cc(CNC23CC4CC(CC(C4)C2)C3)ccc1OCc1ccccc1 | 2.5 | 6.1 | -3.4 | -40.4* | 85.3*
COc1ccc(C)cc1-n1c(-c2ccncc2)n[nH]c1=S | -4.5 | 0.2 | 4.5 | -32.5* | 1.0
Cc1ccc(C)c(NC(=O)/C(C#N)=C/c2ccc(C(C)C)cc2)c1 | 0.8 | 1.5 | 3.2 | 16.2 | 2.1
O=C(COc1ccccc1)NCCc1csc(-c2ccc(Cl)cc2)n1 | -2.5 | -0.3 | 2.4 | -49.3* | 13.7
Cc1ccc(C)c(S(=O)(=O)N2CCN(C(=O)CSc3ccccc3)CC2)c1 | -3.5 | 0.7 | 3.2 | -40.5* | -0.9
CC1=C(c2ccc(C)c(C)c2)S(=O)(=O)N=C1N1CCC(C(=O)NCCc2ccco2)CC1 | -3.9 | -0.1 | -2.1 | -4.8 | 0.4
CCN(CC)C(=O)/C(=C\c1ccc2c(c1)OCO2)NC(=O)c1ccc(Br)cc1 | -6.7 | -0.3 | 6.9 | -30.0* | -1.3
CCc1ccc(Cn2c(CNS(=O)(=O)c3ccc4c(c3)CCCC4)nc3cccnc32)cc1 | -2.8 | -0.2 | -0.5 | 14.8 | 3.1
O=C(NC1CCCC1)c1cc(-c2ccccc2O)on1 | -4.7 | -0.1 | -23.2 | -1.9 | 0.5
CCC(C)NCC(O)COCc1ccc(Cl)cc1 (centres undefined) | -0.9 | -0.9 | 4.1 | 6.0 | 36.2*
COc1ccc(CCC(=O)OCC(=O)NCc2ccc3c(c2)OCO3)cc1 | . | 0.5 | -0.7 | 15.4 | 12.0
CC(=O)N1CCN(C(=O)c2ccc(Cl)c(S(=O)(=O)N3CCc4ccccc43)c2)CC1 | -5.8 | -0.1 | -9.1 | -8.1 | -0.5
O=C(CCC(=O)Nc1cccc2ccccc12)N/N=C/c1ccco1 | -1.8 | 0.0 | -3.7 | 13.7 | -0.9
COc1ccc(NC(=S)N2CCCC2c2ccc(OC)c(OC)c2)cc1 (centres undefined) | 1.6 | -0.3 | 6.3 | 1.8 | 2.4
Cc1c([N+](=O)[O-])cc(C(=O)Nc2ccc(Cc3ccncc3)cc2)cc1[N+](=O)[O-] | -3.5 | -0.1 | -3.8 | 0.6 | 16.6
SMILES | D1 potentiator | TRHR agonist | TRHR enhancer | D1 antag | D1 agonist
Cc1ccc(NC(=O)CSc2nc3c(c(=O)[nH]2)CCC3)cc1Cl | 1.2 | 0.0 | -2.1 | -20.9 | 1.5
O=C(CCCn1c(=O)c2sccc2n(Cc2cccc(Cl)c2)c1=O)NCc1ccc2c(c1)OCO2 | 3.5 | 0.4 | -2.6 | -8.1 | 5.2
CCCCN(CCCC)CC(O)Cn1cc(/C=C/C(=O)c2ccccc2)c2ccccc21 (centres undefined) | 1.8 | 2.0 | 0.5 | -10.6 | 13.1
Cc1ccc(CNC(=O)c2ccc(Cn3c(=O)c4ccccc4n(CC(=O)Nc4ccc(C)cc4)c3=O)cc2)cc1 | 1.6 | 1.1 | 6.4 | 5.8 | 33.3*
O=C(CSc1nc2ccccc2c(=O)n1CCC(=O)NC1CCCCC1)Nc1ccccc1Cl | -1.8 | 0.2 | 2.7 | -15.3 | 0.9
Cc1ccc(NC(=O)N2CCN(c3ccc(Cl)c(Cl)c3)CC2)cc1 | -3.5 | 0.0 | -1.5 | -30.1* | 15.9
Cn1nnnc1SCCCNCc1cccc(OCc2ccccc2)c1 | -0.7 | 0.4 | 6.9 | 11.3 | 19.3
CCOC(=O)Cn1c(=O)n(CC2CCCO2)c2nc(-c3ccc(OCC)cc3)nc(C(N)=O)c21 (centres undefined) | 5.8 | -0.4 | 8.2 | -4.8 | 3.4
CC1=C(C(=O)OC2CCCC2)C(c2ccc(F)cc2F)CC(=O)N1 (centres undefined) | -3.0 | -1.3 | -2.2 | -32.6* | 18.6
CCOC(=O)N1CCC(N(CCCOC)C(=O)Nc2cccc(OC)c2)CC1 | 1.0 | 0.3 | -3.5 | -31.4* | 1.7
CCOc1ccc(NC(=O)CSc2nc(-c3cccc(Cl)c3)nc3c2Cc2c(CO)cnc(C)c2O3)cc1 | -3.1 | 0.8 | -1.6 | -6.2 | 0.7
CCOc1cccc(CNCCCSc2nnnn2C)c1 | 0.8 | -0.3 | -17.0 | -13.0 | 0.2
O=C(NCC1CCN(S(=O)(=O)c2ccccc2)CC1)Nc1ccc(F)cc1F | -3.0 | -0.6 | -7.9 | -57.7* | 5.0
Cc1ccccc1OCC(=O)Nc1ccccc1C(=O)OCc1cc(=O)n2c(C)csc2n1 | -0.4 | 0.4 | 1.8 | -39.7* | -0.3
CSC1=N/C(=C\c2ccc(Cl)cc2)C(=O)N1N(C)C | -3.6 | 0.1 | 0.7 | -5.0 | 8.5
CCN(C(=O)Cn1cc(S(=O)(=O)Cc2ccccc2Cl)c2ccccc21)c1ccccc1 | -0.8 | 0.8 | -8.7 | 11.1 | 3.9
CCCn1c(=O)c(C(=O)NNC(=O)c2ccc(Cl)cc2Cl)c(O)c2ccccc21 | -6.0 | 4.1 | -1.0 | -12.9 | 41.2*
COc1ccc(OC)c(S(=O)(=O)Nc2cc3c(cc2C)n(C)c(=O)c(=O)n3C)c1 | -4.0 | 0.2 | 1.1 | 10.2 | 1.9
O=C(NCCN1CCN(c2ccccc2F)CC1)C1c2ccccc2C(=O)N2CCc3ccccc3C12 (centres undefined) | -4.5 | 0.4 | 0.7 | -44.1* | 0.3
COc1ccccc1CNC(=O)Cn1cc2c(n1)-c1c(oc(C(=O)N3CCOCC3)c1C)CC2 | -0.4 | -0.1 | 1.5 | 4.5 | 0.9
COc1ccc(NC(=O)C(=O)NCCc2sc(-c3ccc(Cl)cc3)nc2C)cc1 | -8.2 | 0.2 | -0.5 | -12.2 | 3.4
CC(=O)N1c2ccc(S(=O)(=O)NCCC(=O)Nc3ccc(Br)c(C)c3)cc2CC1C (centres undefined) | -3.7 | -0.2 | 1.4 | -2.5 | 3.6
COc1ccc(CCNC(=O)Cc2c(Cl)cccc2Cl)cc1 | 1.6 | -1.6 | 11.2 | -35.6* | 2.1
Cc1ccc(Cl)cc1NC(=O)Cn1c(=O)oc2cc(S(=O)(=O)N3CCCC3)ccc21 | -1.8 | 0.7 | -4.3 | 1.1 | -1.0
COc1ccc(-c2noc(CCC(=O)NCc3ccco3)n2)cc1 | -6.1 | -1.8 | -1.1 | -37.3* | -0.3
